For test [1], the target named is Paired box protein Pax-6 (Homo sapiens) (UniProt P26367). The test can be described thus: ATG_Pax6_CIS: Attagene CIS-FACTORIAL HepG2 Assay for human Paired Box 6 (PAX6) (AID 2282956). The settings on record: HepG2 CIS-FACTORIAL PAX6 reporter transcription, RNA readout; actives raise or lower the signal. Summed up: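 Read-out is reporter transcript level, measured by RT-PCR with fluorescent primer extension and capillary electrophoresis after 24 h dosing of transfected HepG2 cells. Activity in either direction fitted relative to DMSO control.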
Sequence of Paired box protein Pax-6 (Homo sapiens) (P26367 whole entry, looked up): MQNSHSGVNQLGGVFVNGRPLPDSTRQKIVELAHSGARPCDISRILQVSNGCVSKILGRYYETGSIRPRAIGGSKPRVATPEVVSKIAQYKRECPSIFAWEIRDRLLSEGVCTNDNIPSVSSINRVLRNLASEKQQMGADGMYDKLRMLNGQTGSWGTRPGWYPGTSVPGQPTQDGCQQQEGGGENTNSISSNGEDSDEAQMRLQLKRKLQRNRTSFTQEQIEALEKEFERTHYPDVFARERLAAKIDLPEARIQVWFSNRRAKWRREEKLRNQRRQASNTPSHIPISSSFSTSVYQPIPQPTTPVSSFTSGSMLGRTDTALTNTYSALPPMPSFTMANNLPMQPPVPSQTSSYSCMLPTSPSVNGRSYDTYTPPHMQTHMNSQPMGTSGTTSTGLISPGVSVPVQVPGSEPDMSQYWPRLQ

Test [2] in a line: ATG_PXRE_CIS: Attagene CIS-FACTORIAL HepG2 Assay for human Pregnane X Receptor Element (PXRE) (AID 2282957). The settings on record: HepG2 Attagene CIS-FACTORIAL PXRE reporter, mRNA; actives raise or lower the signal. The gist of the method:
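Endogenous transcription factor activity in HepG2 was gauged through induction of reporter mRNA driven by a cis-regulating promoter element, sampled 24 h post-treatment. Activity was fitted in both directions against DMSO negative control.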

Test [3] is described as follows: ATG_PPRE_CIS: Attagene CIS-FACTORIAL HepG2 Assay for human Peroxisome Proliferator-activated Response Element (PPRE) (AID 2282958). Particulars: HepG2 PPRE cis-element reporter, Attagene transcription factor profiling; actives raise or lower the signal. The gist of the method: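 Read-out: fluorescent reporter mRNA fragments resolved by capillary electrophoresis after RT-PCR. HepG2 cells carried transiently transfected PPRE-driven cis reporter constructs and were dosed for 24 h; gain or loss of signal fitted relative to DMSO.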

Test [4] can be described thus: ATG_Sox_CIS: Attagene CIS-FACTORIAL HepG2 Assay for human SRY-box transcription factor (SOX) (AID 2282960). The settings on record: HepG2 Attagene cis-factorial SOX reporter, mRNA; actives raise or lower the signal. The gist of the method: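 Read-out: fluorescent RT-PCR products of SOX1-linked reporter transcripts resolved by capillary electrophoresis, fitted bidirectionally against DMSO. Transiently transfected HepG2 cells, 24 h after chemical exposure, endogenous transcription factor activity.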

Test [5] addresses Transcription factor Sp1 (Homo sapiens) (UniProt P08047). The test can be described thus: ATG_Sp1_CIS: Attagene CIS-FACTORIAL HepG2 Assay for human Specificity Protein 1 (Sp1) (AID 2282961). The settings on record: HepG2 Sp1 cis-reporter transcription, actives raise or lower the signal. The gist of the method: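 Read-out: fluorescence of 6-FAM-labeled, HpaI-digested RT-PCR products separated by capillary electrophoresis. HepG2 cells carried transfected cis-element reporter units and were exposed to chemicals for 24 h; gain or loss of signal fitted relative to DMSO.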

Test [6] is described as follows: ATG_SREBP_CIS: Attagene CIS-FACTORIAL HepG2 Assay for human Sterol Regulatory Element Binding (SREBP) (AID 2282962). Particulars: HepG2 Attagene cis-factorial SREBP reporter, mRNA; actives raise or lower the signal. Summed up: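 Endogenous SREBP activity read as cis-element-driven reporter transcript in transiently transfected HepG2, 24 h post-dosing; quantified via RT-PCR plus capillary electrophoresis of fluorescent fragments. Gain or loss of signal fitted relative to DMSO baseline.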

The target of test [7] is Signal transducer and activator of transcription 3 (Homo sapiens) (UniProt P40763). Put plainly: ATG_STAT3_CIS: Attagene CIS-FACTORIAL HepG2 Assay for human Signal Transducer and Activator of Transcription 3 (STAT3) (AID 2282963). Particulars: HepG2, Attagene cis-factorial STAT3 reporter transcription; actives raise or lower the signal. Summed up: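 Cis-factorial format: endogenous transcription factors in HepG2 drive transfected reporter units. After 24 h treatment, reporter RNA was reverse-transcribed, amplified, FAM-labelled and HpaI-digested before CE analysis; activity scored in both directions against DMSO.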
Sequence of Signal transducer and activator of transcription 3 (Homo sapiens) (P40763 whole entry, looked up): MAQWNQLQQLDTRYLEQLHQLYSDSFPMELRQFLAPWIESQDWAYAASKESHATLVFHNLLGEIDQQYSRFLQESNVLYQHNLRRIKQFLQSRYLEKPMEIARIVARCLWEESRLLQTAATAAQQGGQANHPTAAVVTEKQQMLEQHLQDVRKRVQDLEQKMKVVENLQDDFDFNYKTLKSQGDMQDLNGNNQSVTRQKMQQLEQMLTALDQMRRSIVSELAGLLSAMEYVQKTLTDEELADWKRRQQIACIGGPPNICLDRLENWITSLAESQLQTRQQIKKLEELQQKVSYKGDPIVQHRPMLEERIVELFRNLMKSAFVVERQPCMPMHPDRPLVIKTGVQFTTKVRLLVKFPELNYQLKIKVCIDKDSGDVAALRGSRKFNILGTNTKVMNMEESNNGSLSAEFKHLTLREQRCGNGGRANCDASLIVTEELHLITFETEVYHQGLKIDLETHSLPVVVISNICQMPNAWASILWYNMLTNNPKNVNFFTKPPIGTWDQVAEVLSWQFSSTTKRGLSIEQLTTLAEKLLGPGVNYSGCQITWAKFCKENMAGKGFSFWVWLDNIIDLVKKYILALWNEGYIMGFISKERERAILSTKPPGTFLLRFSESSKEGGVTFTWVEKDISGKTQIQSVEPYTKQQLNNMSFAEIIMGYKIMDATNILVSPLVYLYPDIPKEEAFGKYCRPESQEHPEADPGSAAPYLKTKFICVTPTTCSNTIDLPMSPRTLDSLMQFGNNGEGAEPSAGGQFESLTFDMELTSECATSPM

Test [8] can be described thus: ATG_TA_CIS: Attagene CIS-FACTORIAL HepG2 Assay for human TA Basal Promoter (AID 2282964). The settings on record: HepG2 Attagene CIS-factorial TA basal promoter reporter; actives raise or lower the signal. The gist of the method: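 Multiplexed mRNA reporter assay, HepG2, 24 h. Reporter cDNA amplified, 6-FAM primer-extended, HpaI-cut, CE-sized; DMSO = negative control and baseline.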

A short description of test [9]: ATG_TCF_b_cat_CIS: Attagene CIS-FACTORIAL HepG2 Assay for human T-Cell-Factor with beta-catenin (TCF/b-cat) (AID 2282965). Particulars: HepG2 TCF/beta-catenin cis-reporter transcription, actives raise or lower the signal. The gist of the method:
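Endogenous transcription factor activity is captured through cis-promoter reporter constructs transiently introduced into human HepG2 liver cells. Induced reporter mRNA is measured after 24 h and fitted bidirectionally relative to DMSO.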

Test [10] in a line: ATG_TAL_CIS: Attagene CIS-FACTORIAL HepG2 Assay for human TAL Basal Promoter (AID 2282966).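 Also: background control endpoint measuring basal TAL promoter reporter mRNA not a specific factor.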 Particulars: HepG2 Attagene cis-factorial TAL promoter reporter; actives raise or lower the signal. Summed up:
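Endogenous transcription-factor activity is sensed in HepG2 cells through transfected cis-promoter reporter constructs. After 24 h dosing, reporter transcripts are quantified by RT-PCR and capillary electrophoresis. Gain or loss of signal is fitted relative to DMSO.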

Test [11] in a line: ATG_TGFb_CIS: Attagene CIS-FACTORIAL HepG2 Assay for human Transforming Growth Factor (TGF) (AID 2282967). Particulars: HepG2 Attagene CIS TGFb reporter, mRNA transcription; actives raise or lower the signal. Summed up: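 Transcript-level reporter readout: HepG2 transfectants, 24 h exposure, RNA to cDNA, reporter-specific PCR, fluorescent primer extension, capillary sizing against ROX standards. Gain- or loss-of-signal relative to DMSO.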

A short description of test [12]: ATG_VDRE_CIS: Attagene CIS-FACTORIAL HepG2 Assay for human Vitamin D Receptor Element (VDRE) (AID 2282968). Particulars: HepG2 VDRE cis-reporter transcription, actives raise or lower the signal. Summed up: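 Measures endogenous factor activity through cis-element-driven reporter transcripts in transiently transfected HepG2. Cells are treated 24 h; reporter mRNA is quantified by RT-PCR and capillary electrophoresis; fitting is bidirectional.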

The target of test [13] is X-box-binding protein 1 (Homo sapiens) (UniProt P17861). Put plainly: ATG_Xbp1_CIS: Attagene CIS-FACTORIAL HepG2 Assay for human X-box Binding Protein 1 (XBP1) (AID 2282972). The settings on record: HepG2 XBP1 cis-element reporter, Attagene multiplex; actives raise or lower the signal. Summed up: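 Reporter transcripts were quantified by RT-PCR with fluorescent primer extension and capillary electrophoresis after 24 h chemical exposure. Cells: transiently transfected HepG2 carrying cis-regulated reporter constructs; data fitted bidirectionally relative to DMSO.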
Sequence of X-box-binding protein 1 (Homo sapiens) (P17861 whole entry, looked up): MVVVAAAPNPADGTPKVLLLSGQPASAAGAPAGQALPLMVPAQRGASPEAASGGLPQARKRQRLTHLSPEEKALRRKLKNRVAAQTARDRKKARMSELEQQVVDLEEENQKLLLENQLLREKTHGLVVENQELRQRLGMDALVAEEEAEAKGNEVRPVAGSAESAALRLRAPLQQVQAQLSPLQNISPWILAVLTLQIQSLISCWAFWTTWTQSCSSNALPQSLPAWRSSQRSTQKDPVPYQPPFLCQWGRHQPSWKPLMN

Test [14] in a line: ATG_GAL4_TRANS: Attagene TRANS-FACTORIAL HepG2 Assay for GAL4 (Internal Marker) (AID 2282976; active = hit-call score of the fitted dose curve at least 0.9, where 1 is the maximum). The settings on record: HepG2 Attagene TRANS GAL4 internal marker reporter. Summed up: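 Fluorescence from capillary electrophoresis of labelled RT-PCR products quantifies reporter mRNA induction after 24 h dosing of HepG2 cells carrying transfected GAL4-UAS reporter transcription units. Vehicle DMSO serves as baseline.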

The target of test [15] is Nuclear receptor subfamily 1 group I member 3 (Homo sapiens) (UniProt Q14994). The test can be described thus: ATG_CAR_TRANS: Attagene TRANS-FACTORIAL HepG2 Assay for human Constitutive Androstane Receptor (CAR) (AID 2282969; active = hit-call score of the fitted dose curve at least 0.9, where 1 is the maximum;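 also: activators raise reporter mRNA above DMSO so AC50 marks induction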). The settings on record: HepG2 Attagene TRANS-FACTORIAL CAR reporter. The gist of the method:
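Signal is reporter mRNA induction relative to DMSO, measured 24 h after dosing by RT-PCR with fluorescent primer extension and capillary electrophoresis. Human HepG2 liver cells carried transiently transfected chimeric NR-Gal4/GAL4-UAS reporter constructs.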

Test [16] concerns the target Estrogen receptor (Homo sapiens) (UniProt P03372). The test can be described thus: ATG_ERa_TRANS: Attagene TRANS-FACTORIAL HepG2 Assay for human Estrogen Receptor alpha (ERa) (AID 2282970; active = hit-call score of the fitted dose curve at least 0.9, where 1 is the maximum). The settings on record: HepG2 Attagene TRANS ERa GAL4 reporter, mRNA. The gist of the method: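 Transfected HepG2 cells carrying GAL4-UAS-driven reporter units were dosed for 24 hours. Total RNA was reverse-transcribed, reporter sequences PCR-amplified, FAM-labelled, HpaI-digested and resolved by capillary electrophoresis. Increases over DMSO control defined activity.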

Test [17] deals with Estrogen-related receptor gamma (Homo sapiens) (UniProt P62508). Put plainly: ATG_ERRg_TRANS: Attagene TRANS-FACTORIAL HepG2 Assay for human Estrogen-Related Receptor gamma (ERRg) (AID 2282977; active = hit-call score of the fitted dose curve at least 0.9, where 1 is the maximum;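 also: hits increase reporter signal over DMSO so potencies reflect activators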). Particulars: HepG2 Attagene TRANS reporter, ERRg transactivation. Summed up:
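Exogenous NR-Gal4 chimera activity was assessed in HepG2 cells bearing transfected GAL4-UAS reporters. After 24 h dosing, total RNA underwent RT-PCR, fluorescent primer extension and HpaI digestion before capillary electrophoresis, with gain of signal scored against DMSO.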

A short description of test [18]: ATG_RORE_CIS: Attagene CIS-FACTORIAL HepG2 Assay for human RAR-related Orphan Receptor Element (RORE) (AID 2282959). The settings on record: HepG2 Attagene cis-factorial RORE reporter, mRNA; actives raise or lower the signal. Summed up: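 Readout: fluorescent reporter mRNA by RT-PCR plus capillary electrophoresis, 24 h after dosing transfected HepG2 cells. Endogenous transcription factor activity on a cis promoter element is measured. Gain or loss of signal fitted against DMSO.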

Test [19] is described as follows: ATG_M_19_TRANS: Attagene TRANS-FACTORIAL HepG2 Assay for M19 Transcription Factor (Internal Marker) (AID 2282974; active = hit-call score of the fitted dose curve at least 0.9, where 1 is the maximum). The settings on record: HepG2 Attagene TRANS-FACTORIAL M19 internal marker reporter. The gist of the method: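 24 h chemical exposure of transiently transfected HepG2 (MRTU library). RNA → oligo(dT) RT → PCR → 6-FAM labelling → HpaI cut → CE fluorescence. Positive-direction fit vs DMSO baseline; background internal-marker readout.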

For orientation: AC50 means the midpoint of the concentration-response curve, whichever way the signal moves.

Inconclusive results are not listed. Active and inactive are the calls of the source. The calls were made as follows, unless noted: active = hit-call score of the fitted dose curve at least 0.9, where 1 is the maximum; inactive = score below 0.9.

Sequence of Estrogen receptor (Homo sapiens) (P03372 whole entry, looked up, the tested form may be a part): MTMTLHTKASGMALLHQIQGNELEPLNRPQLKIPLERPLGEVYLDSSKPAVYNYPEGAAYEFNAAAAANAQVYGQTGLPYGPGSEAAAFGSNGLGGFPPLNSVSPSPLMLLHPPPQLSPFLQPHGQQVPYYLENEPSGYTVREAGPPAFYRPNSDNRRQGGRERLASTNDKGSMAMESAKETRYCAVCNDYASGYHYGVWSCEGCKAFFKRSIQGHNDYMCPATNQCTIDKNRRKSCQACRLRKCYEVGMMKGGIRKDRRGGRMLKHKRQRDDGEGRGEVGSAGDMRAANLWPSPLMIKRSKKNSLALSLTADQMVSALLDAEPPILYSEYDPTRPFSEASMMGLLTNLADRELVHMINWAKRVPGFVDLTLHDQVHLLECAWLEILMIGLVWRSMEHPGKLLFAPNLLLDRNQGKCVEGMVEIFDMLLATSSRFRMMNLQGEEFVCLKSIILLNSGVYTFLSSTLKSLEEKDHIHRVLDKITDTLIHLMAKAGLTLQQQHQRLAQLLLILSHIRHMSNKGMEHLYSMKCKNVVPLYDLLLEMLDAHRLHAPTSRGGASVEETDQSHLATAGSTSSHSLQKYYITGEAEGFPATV
Sequence of Nuclear receptor subfamily 1 group I member 3 (Homo sapiens) (Q14994 whole entry, looked up, the tested form may be a part): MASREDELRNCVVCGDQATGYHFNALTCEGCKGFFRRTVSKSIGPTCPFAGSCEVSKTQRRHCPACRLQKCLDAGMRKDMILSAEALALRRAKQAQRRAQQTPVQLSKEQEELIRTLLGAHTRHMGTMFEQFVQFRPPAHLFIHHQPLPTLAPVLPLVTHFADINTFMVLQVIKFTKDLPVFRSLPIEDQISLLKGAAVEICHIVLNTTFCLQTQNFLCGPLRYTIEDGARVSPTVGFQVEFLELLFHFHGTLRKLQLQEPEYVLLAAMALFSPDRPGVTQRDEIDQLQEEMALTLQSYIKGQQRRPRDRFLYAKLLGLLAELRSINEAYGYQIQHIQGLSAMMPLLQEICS
Sequence of Transcription factor Sp1 (Homo sapiens) (P08047 whole entry, looked up): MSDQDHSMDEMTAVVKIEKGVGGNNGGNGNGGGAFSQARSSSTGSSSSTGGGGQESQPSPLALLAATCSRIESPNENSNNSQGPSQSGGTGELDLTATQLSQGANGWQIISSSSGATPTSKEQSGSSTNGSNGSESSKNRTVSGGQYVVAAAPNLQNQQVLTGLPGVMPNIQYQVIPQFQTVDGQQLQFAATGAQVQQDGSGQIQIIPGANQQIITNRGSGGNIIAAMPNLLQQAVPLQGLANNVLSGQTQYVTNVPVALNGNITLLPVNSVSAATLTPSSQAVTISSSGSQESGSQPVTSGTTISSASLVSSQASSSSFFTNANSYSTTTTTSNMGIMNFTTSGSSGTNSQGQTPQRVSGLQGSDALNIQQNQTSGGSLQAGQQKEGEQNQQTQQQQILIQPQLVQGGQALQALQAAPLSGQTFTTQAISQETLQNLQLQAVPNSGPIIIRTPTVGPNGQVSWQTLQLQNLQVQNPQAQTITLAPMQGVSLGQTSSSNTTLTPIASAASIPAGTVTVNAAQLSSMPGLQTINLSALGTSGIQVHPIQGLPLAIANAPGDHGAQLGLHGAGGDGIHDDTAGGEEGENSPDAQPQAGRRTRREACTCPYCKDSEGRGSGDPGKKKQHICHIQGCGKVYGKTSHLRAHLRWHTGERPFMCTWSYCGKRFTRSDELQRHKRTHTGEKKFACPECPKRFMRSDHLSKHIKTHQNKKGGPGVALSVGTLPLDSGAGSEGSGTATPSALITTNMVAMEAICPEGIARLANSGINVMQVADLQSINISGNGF
Sequence of Estrogen-related receptor gamma (Homo sapiens) (P62508 whole entry, looked up, the tested form may be a part): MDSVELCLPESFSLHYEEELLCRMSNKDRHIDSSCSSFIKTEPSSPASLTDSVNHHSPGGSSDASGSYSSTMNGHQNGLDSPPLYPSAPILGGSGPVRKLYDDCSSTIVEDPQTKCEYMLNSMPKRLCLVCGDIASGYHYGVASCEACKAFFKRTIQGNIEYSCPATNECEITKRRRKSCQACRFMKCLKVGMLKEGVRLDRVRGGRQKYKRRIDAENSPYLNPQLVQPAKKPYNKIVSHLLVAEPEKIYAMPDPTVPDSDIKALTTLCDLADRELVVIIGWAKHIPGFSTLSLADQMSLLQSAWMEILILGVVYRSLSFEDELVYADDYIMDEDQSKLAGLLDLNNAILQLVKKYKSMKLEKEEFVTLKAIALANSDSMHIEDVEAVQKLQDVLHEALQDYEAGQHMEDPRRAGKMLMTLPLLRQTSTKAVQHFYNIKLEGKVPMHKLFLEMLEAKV

As to `CC(C)=CCC/C(C)=C/COC=O`, the outcome in test [1], in test [2], in test [3], in test [4], in test [5] and in [6] was inactive. Further, the compound was called inactive in test [7], in [8], in test [9], in test [10], in test [11] and in test [12]. Also, the compound was classed as inactive in [13] and in test [14].

With `Nc1ccc(F)c([N+](=O)[O-])c1`, the outcome in test [1], in [2], in [3], in test [4], in test [5] and in test [6] was inactive. The compound was classed as inactive in [7], in test [8], in test [9], in test [10], in test [15] and in test [16]. The result in [13] and in test [17] was inactive.

With `S=C(S)NCCNC(=S)S`, the outcome in test [1], in test [2], in [18], in test [4], in test [5] and in test [6] was inactive. Moreover, the compound was classed as inactive in test [7], in test [8], in [9], in test [10], in [13] and in test [14].

For `CN(CCOc1ccc(CC2SC(=O)NC2=O)cc1)c1ccccn1` (stereo not given), the outcome in test [1], in test [4], in test [5], in test [7], in [8] and in [9] was inactive. In addition, the compound was called inactive in test [10], in test [11], in [15], in test [16], in test [13] and in test [19]. Moreover, the AC50 in test [2] was 6.08 µM (active); in test [18], 9.64 µM (active); in test [6] it was 5.58 µM (active).

Turning to `OC1OC[C@@H](O)[C@H](O)[C@H]1O` (stereo not given in full), the compound was classed as inactive in test [1], in [2], in test [18], in test [4], in test [5] and in test [6]. The call in test [7], in test [8], in test [9], in test [10], in [11] and in test [13] was inactive. In addition, in [19], the outcome was inactive.

Consider `CC(C)(Oc1ccc(CCNC(=O)c2ccc(Cl)cc2)cc1)C(=O)O`, for which the compound was classed as inactive in [1], in [18], in [4], in [5], in test [6] and in test [7]. For the same compound, the result in test [9], in test [10], in [11], in test [12] and in test [13] was inactive. For the same compound, the AC50 in test [2] was 25.6 µM (active).

In the case of `Cc1cc(C2(c3cc(C)c(O)cc3C)OS(=O)(=O)c3ccccc32)c(C)cc1O`, the outcome in test [1], in test [18], in test [4], in test [5], in test [6] and in [7] was inactive. Moreover, the outcome in [8], in test [9], in test [10], in test [11], in test [15] and in [13] was inactive. In addition, in test [14], the compound was called inactive. In addition, the figures for the AC50 in [2] and in [16] were 24.2 µM (active) and 4.2 µM (active), respectively.

Source of the values: PubChem BioAssay (EPA / NIEHS).
